Results published in PubChem BioAssay (NCI).
About 83,000 compounds went through this panel and 20% of them were active in at least one assay; those are over-represented in the sample as a whole.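 How to read the values: 0–100, growth inhibition (40 = 60% inhibited); 0, no net growth; -100 to 0, cell death (-40 = 40% of starting cells died; -100 = all dead).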 A number with no mark means an inactive call. The source made the active and inactive calls. How the source made its calls: active means growth percent below 10; inactive means the rest.

What was measured:
Assay in all cases: NCI-60 one-dose screen, 48 h (100 = growth as untreated, 0 = no growth, -100 = all killed)
Settings in all cases: 10 µM unless noted
[1] = tested on: NCI-H23 lung
[2] = tested on: NCI-H226 lung
[3] = tested on: NCI-H322M lung
[4] = tested on: HOP-62 NSCLC
[5] = tested on: NCI-H460 lung
[6] = tested on: HOP-92 NSCLC
[7] = tested on: NCI-H522 lung
[8] = tested on: A549/ATCC NSCLC
[9] = tested on: 786-0 renal
[10] = tested on: DU-145 prostate
[11] = tested on: K-562 leukemia
[12] = tested on: MALME-3M melanoma
[13] = tested on: MDA-MB-231 breast
[14] = tested on: RXF 393 renal
[15] = tested on: SF-268 CNS
[16] = tested on: SF-295 CNS
[17] = tested on: SF-539 CNS
[18] = tested on: UACC-257 melanoma
[19] = tested on: M14 melanoma

| Compound | growth [1] [%] | growth [2] [%] | growth [3] | growth [4] | growth [5] | growth [6] | growth [7] | growth [8] | growth [9] | growth [10] | growth [11] | growth [12] | growth [13] | growth [14] | growth [15] [%] | growth [16] | growth [17] | growth [18] | growth [19] [%] |
| --- | --- | --- | --- | --- | --- | --- | --- | --- | --- | --- | --- | --- | --- | --- | --- | --- | --- | --- | --- |
| CCOc1ccc2nc(-c3cccc(OCC(=O)NC(C)C)c3)nc(Nc3ccc(-c4cn[nH]c4)cc3)c2c1 | 11.3 | 38.8 | -8.36% (active) | -36.3% (active) | -37.9% (active) | -27.9% (active) | -25.3% (active) | -34.9% (active) | -12.5% (active) | 4.3% (active) | -17.1% (active) | -66% (active) | 2.7% (active) | -43.7% (active) | 12.6 | -47.4% (active) | -79.6% (active) | -53.7% (active) | 11.6 |
| COc1cccc(-c2nc3sccn3c2-c2ccnc(NCCNS(=O)(=O)c3c(Cl)cccc3Cl)c2)c1 | 60.2 | 57.4 | 87.4% | 88.4% | 61% | 43% | 60.5% | 47.1% | 62.6% | 63% | 29.3% | 77.8% | 76.7% | 69.9% | 26.1 | 60.7% | 85.9% | 85.1% | 57.7 |
| c1ccc(-c2oc3ccccc3c2-c2ccccc2)cc1 | 90.2 | 88.3 | 95.8% | 105% | 99.8% | 89.5% | 83% | 97.2% | 98.8% | 115% | 67.7% | 110% | 100% | 99.1% | 109 | 104% | 98.5% | 111% | 102 |
| OC(COc1cccc2ccccc12)CN1CCN(c2ccccc2)CC1 (stereo not drawn) | 87.3 | 99.1 | 99.7% | 90.4% | 106% | 77.6% | 101% | 102% | 94.2% | 109% | 114% | 97.7% | 96.1% | 9.82% (active) | 103 | 73.3% | 99.8% | 63.3% | 86.8 |
| C=C1c2c(C)nn(-c3ccc(NC(C)=O)cc3)c2N(C)C23CC1C1(C)c4c(C)nn(-c5ccc(NC(C)=O)cc5)c4N(C)C(C)(CC12)C3 (stereo not drawn) | 58.2 | 47.2 | 61.2% | 55.9% | 8.58% (active) | 65% | 42.9% | 26.3% | 43.5% | 46.8% | 14.9% | 71.1% | 48.4% | 29.9% | 43.8 | 35.6% | 63.1% | 38.4% | 19.6 |
| CCC(C)NCc1ccccc1 (stereo not drawn) | 97.1 | 92.2 | 98.1% | 97.6% | 102% | 93.8% | 66.7% | 95.4% | 98.6% | 106% | 98.1% | 105% | 96.4% | 99.3% | 98.9 | 98.9% | 102% | 103% | 96.9 |
| N#Cc1c(NC(=O)c2ccc(Br)cc2)sc2c1CCCC2 | 65 | 44.2 | 52.1% | 46.4% | 14.3% | 81.5% | 22.6% | 53.6% | 46.1% | 33.3% | 15.9% | 49.2% | 44.9% | 13.7% | 61.7 | 21.7% | 10.5% | 66.1% | 17.3 |
